From PubChem BioAssay (NCATS) come the findings set out here.

Inconclusive results are not listed. A call without a number means that no potency is given here. Activity calls are given as the source filed them. Calls follow the shape of the dose curve; as a rule, active = well fitted curve in the direction sought with a large enough effect; inconclusive = small, poorly fitted or top-dose-only effect, or another doubt; inactive = no such curve, though single readings can be large; an effect the other way counts as inactive or inconclusive.

Sequence of Parathyroid hormone/parathyroid hormone-related peptide receptor (Homo sapiens) (Q03431 whole entry, looked up): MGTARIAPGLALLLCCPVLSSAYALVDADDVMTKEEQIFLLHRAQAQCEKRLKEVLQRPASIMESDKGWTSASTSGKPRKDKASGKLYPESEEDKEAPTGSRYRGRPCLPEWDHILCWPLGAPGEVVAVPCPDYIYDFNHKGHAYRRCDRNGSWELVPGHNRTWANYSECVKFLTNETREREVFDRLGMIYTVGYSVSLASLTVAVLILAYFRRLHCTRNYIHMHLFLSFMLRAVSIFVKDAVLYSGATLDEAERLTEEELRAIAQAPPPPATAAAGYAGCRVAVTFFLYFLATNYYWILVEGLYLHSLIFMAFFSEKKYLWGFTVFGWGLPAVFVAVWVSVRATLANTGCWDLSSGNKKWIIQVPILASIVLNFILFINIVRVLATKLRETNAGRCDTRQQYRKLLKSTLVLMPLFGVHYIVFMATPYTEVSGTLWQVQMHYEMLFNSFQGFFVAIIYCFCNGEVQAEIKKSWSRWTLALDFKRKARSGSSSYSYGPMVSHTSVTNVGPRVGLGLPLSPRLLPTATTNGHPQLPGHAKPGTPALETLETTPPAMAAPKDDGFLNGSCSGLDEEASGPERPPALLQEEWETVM

In the first assay the target is Tyrosine-protein phosphatase non-receptor type substrate 1 (Homo sapiens) + Leukocyte surface antigen CD47 (Homo sapiens) (UniProt P78324+Q08722). Kind of assay: CD47-SIRPalpha protein protein interaction - Alpha assay qHTS validation (AID 1347059).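 Also: bead proximity luminescence from CD47 binding SIRPalpha after compound preincubation with SIRPalpha.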 To be noted: AlphaScreen CD47-His/biotin-SIRPalpha binding, LOPAC; series mostly up to 38.3 µM. The procedure, abridged: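 Biotinylated Avi-tagged SIRPalpha (25 nM) preincubated 30 min with compound, then His-tagged CD47 (12.5 nM) added 30 min; AlphaScreen with Ni-NTA acceptor and streptavidin donor beads. PBS pH 7.4, 0.05% IGEPAL, room temperature; 7-point titrations.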
Sequence of Tyrosine-protein phosphatase non-receptor type substrate 1 (Homo sapiens) + Leukocyte surface antigen CD47 (Homo sapiens) (P78324 whole entry, looked up): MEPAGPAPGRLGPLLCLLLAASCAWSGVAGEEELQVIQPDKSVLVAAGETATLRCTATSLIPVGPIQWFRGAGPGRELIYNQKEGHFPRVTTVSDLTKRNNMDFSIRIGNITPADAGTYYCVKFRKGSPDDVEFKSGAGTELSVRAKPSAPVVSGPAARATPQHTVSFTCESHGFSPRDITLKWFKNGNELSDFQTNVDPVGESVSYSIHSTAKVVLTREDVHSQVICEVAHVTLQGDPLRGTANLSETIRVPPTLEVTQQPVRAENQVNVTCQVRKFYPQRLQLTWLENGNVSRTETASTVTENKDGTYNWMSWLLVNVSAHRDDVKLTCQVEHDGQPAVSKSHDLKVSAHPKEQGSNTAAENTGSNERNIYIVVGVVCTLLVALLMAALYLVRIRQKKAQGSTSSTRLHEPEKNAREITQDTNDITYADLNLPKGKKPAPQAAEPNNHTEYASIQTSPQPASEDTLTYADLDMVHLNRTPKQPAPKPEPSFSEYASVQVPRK
Sequence of Tyrosine-protein phosphatase non-receptor type substrate 1 (Homo sapiens) + Leukocyte surface antigen CD47 (Homo sapiens) (Q08722 whole entry, looked up): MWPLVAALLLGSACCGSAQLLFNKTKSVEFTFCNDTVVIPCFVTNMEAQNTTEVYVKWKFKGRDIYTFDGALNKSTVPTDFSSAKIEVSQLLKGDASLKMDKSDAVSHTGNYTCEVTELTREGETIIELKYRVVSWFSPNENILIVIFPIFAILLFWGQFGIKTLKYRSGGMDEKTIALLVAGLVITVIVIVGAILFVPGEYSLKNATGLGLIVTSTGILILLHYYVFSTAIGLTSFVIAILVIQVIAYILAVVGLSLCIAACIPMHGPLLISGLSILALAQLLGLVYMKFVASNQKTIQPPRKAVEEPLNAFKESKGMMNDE
A general note: qHTS replaces the single test concentration by a dilution series.
For the compound `COc1ccc(-c2cc(=O)c3c(O)c(OC)c(OC)cc3o2)cc1O`, the Potency entry was “inactive”.
On the same count and under the same terms, the entry for `CC12C(=O)OC(=O)C1(C)C1CCC2O1` (stereo not given) is “inactive”.
On the same count and under the same terms, the entry for `S=C(S)OC1CC2CC1C1CCCC21` (stereo not given) is “inactive”.
On the same count and under the same terms, the entry for `CO[C@H]1O[C@@H]2O[C@]3(C)CC[C@@H]4[C@@H](C)CC[C@H]([C@H]1C)[C@]24OO3` is “inactive”; for `O=C(NOCC1CC1)c1cc(Br)c(F)c(F)c1Nc1ccc(I)cc1Cl` it is “inactive”.

The target of a further assay is Parathyroid hormone/parathyroid hormone-related peptide receptor (Homo sapiens) (UniProt Q03431). The assay can be described thus: qHTS for PTHR1 Agonists: Optimization Screen against the NCGC LOPAC library (AID 1347079).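 Also: GloSensor cAMP luminescence in HEK-293 GP2 cells expressing human PTHR1 with IBMX.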 Particulars: HEK293 GP2 PTHR1 GloSensor cAMP luminescence, 1 h; series mostly up to 57.1 µM. The procedure, abridged:
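Compounds were tested across a qHTS titration. PTHR1-expressing GP2 cells report cAMP rises via GloSensor luminescence after 1 hr compound exposure at 37C with IBMX present.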
With `C[N+]1(C)C2CC(OC(=O)[C@H](CO)c3ccccc3)CC1C1OC12` (stereo not given in full), the Potency entry is “inactive”.
With `COc1ccc(NC(=O)/C=C/c2ccc(Cl)cc2)cc1`, the Potency result was “inactive”.
The same measure, in the same setting: the entry for `COc1cc(OC)c(/C=C2/C(=O)Nc3ccccc32)c(OC)c1` is “inactive”.
On the same count and under the same terms, the entry for `Fc1cccc(/C=N/N=C/c2cccc(F)c2)c1` is “inactive”; for `CN=c1nc(-c2ccccc2)n(-c2ccccc2)s1` it is “inactive”.
Take `CCOC(=O)C1=C(C)NC(C)=C(C(=O)OCC)C1c1c(F)c(F)c(F)c(F)c1F`: the Potency result is “inactive”.
The same measure, in the same setting: the entry for `CN(C)CCC(c1ccc(Cl)cc1)c1ccccn1` (stereo not given) is “inactive”; for `O=C(c1ccc(Cl)cc1)N1CCN(c2ccc([N+](=O)[O-])c3ncccc23)CC1` it is “inactive”.
On the same count and under the same terms, the entry for `CNCC[C@H](Oc1ccc(C(F)(F)F)cc1)c1ccccc1` is “inactive”; for `C#C[C@]1(O)CC[C@H]2[C@@H]3CCC4=Cc5oncc5CC4(C)[C@H]3CCC21C` (stereo not given in full) it is “inactive”.
On the same count and under the same terms, the entry for `CC12C(=O)OC(=O)C1(C)C1CCC2O1` (stereo not given) is “inactive”.
Regarding `S=C(S)OC1CC2CC1C1CCCC21` (stereo not given), the Potency entry was “inactive”.

Tested on in another assay: not listed separately
Kind of assay: qHTS of pediatric cancer cell lines to identify multiple opportunities for drug repurposing: Primary screen for TC32 cells (AID 1347089). Also: nearly all actives have a fitted effect of over 60% in size. Particulars: TC32 Ewing sarcoma viability, CellTiter-Glo luminescence, 48 h; series mostly up to 45.8 µM. The procedure, abridged:
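Measured quantity: luminescence from CellTiter-Glo, reflecting metabolically active TC32 cells following 48 h of compound. Curves came straight from multi-point titrations, with 8 or 11 points in primary and 11 in confirmatory screening.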
As to `COc1ccnc2c1CCCCC2S(=O)c1nc2ccccc2[nH]1` (stereo not given), the Potency entry is “inactive”.
The same measure, in the same setting: the entry for `CCCCCCCCCCCCOCCO` is “inactive”; for `CC1(C)S[C@@H]2[C@H](NC(=O)[C@H](N)c3ccccc3)C(=O)N2[C@H]1C(=O)O` it is “inactive”.
The same measure, in the same setting: the entry for `O=C(CCN1CCN(CCO)CC1)N1c2ccccc2Sc2ccc(C(F)(F)F)cc21` is “inactive”; for `O=C(O)Cc1ccc2c(c1)C(=O)c1ccccc1CO2` it is “inactive”; for `O=C(O)/C=C\C(=O)O` it is “inactive”.

Tested on in another assay: not listed separately
Kind of assay: qHTS of pediatric cancer cell lines to identify multiple opportunities for drug repurposing: Primary screen for DAOY cells (AID 1347090). Also: nearly all actives have a fitted effect of over 55% in size. Particulars: DAOY medulloblastoma viability, CellTiter-Glo luminescence, 48 h; series mostly up to 46 µM. An outline of the steps: (§1)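 Viability measured as metabolically active cells via CellTiter-Glo luminescence following 48 hours of compound exposure, 11-point dilutions in confirmatory testing. 500-1,000 cells/well plated 5 hours before dosing; controls were DMSO and 2.3 µM bortezomib.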
With `COc1ccnc2c1CCCCC2S(=O)c1nc2ccccc2[nH]1` (stereo not given), the Potency result was “inactive”.
Same read-out and setting: the entry for `CCCCCCCCCCCCOCCO` is “inactive”; for `CC1(C)S[C@@H]2[C@H](NC(=O)[C@H](N)c3ccccc3)C(=O)N2[C@H]1C(=O)O` it is “inactive”; for `O=C(CCN1CCN(CCO)CC1)N1c2ccccc2Sc2ccc(C(F)(F)F)cc21` it is “inactive”.
On the same count and under the same terms, the entry for `O=C(O)Cc1ccc2c(c1)C(=O)c1ccccc1CO2` is “inactive”; for `O=C(O)/C=C\C(=O)O` it is “inactive”.

Tested on in the next assay: not listed separately
The assay can be described thus: qHTS of pediatric cancer cell lines to identify multiple opportunities for drug repurposing: Primary screen for SJ-GBM2 cells (AID 1347091). Particulars: SJ-GBM2 viability, CellTiter-Glo luminescence, 48 h; series mostly up to 46 µM. The procedure, abridged: as §1
Consider `COc1ccnc2c1CCCCC2S(=O)c1nc2ccccc2[nH]1` (stereo not given), for which the Potency entry is “inactive”.
The same measure, in the same setting: the entry for `CCCCCCCCCCCCOCCO` is “inactive”.
The same measure, in the same setting: the entry for `CC1(C)S[C@@H]2[C@H](NC(=O)[C@H](N)c3ccccc3)C(=O)N2[C@H]1C(=O)O` is “inactive”; for `O=C(CCN1CCN(CCO)CC1)N1c2ccccc2Sc2ccc(C(F)(F)F)cc21` it is “inactive”.
With `O=C(O)Cc1ccc2c(c1)C(=O)c1ccccc1CO2`, the Potency entry was “inactive”.
In the case of `O=C(O)/C=C\C(=O)O`, the Potency result was “inactive”.

Tested on in another assay: not listed separately
The assay can be described thus: qHTS of pediatric cancer cell lines to identify multiple opportunities for drug repurposing: Primary screen for A673 cells (AID 1347092). Also: nearly all actives have a fitted effect of over 45% in size. Particulars: A673 Ewing sarcoma viability, CellTiter-Glo ATP luminescence, 48 h; series mostly up to 46 µM. An outline of the steps:
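Cells are plated, rested 5 h, dosed by pintool, incubated 48 h, then lysed with CellTiter-Glo and read by luminescence. DMSO is the neutral control; bortezomib at 2.3 uM final is the positive control.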
For the compound `COc1ccnc2c1CCCCC2S(=O)c1nc2ccccc2[nH]1` (stereo not given), the Potency result was “inactive”.
Same read-out and setting: the entry for `CCCCCCCCCCCCOCCO` is “inactive”.
Regarding `CC1(C)S[C@@H]2[C@H](NC(=O)[C@H](N)c3ccccc3)C(=O)N2[C@H]1C(=O)O`, the Potency result was “inactive”.
Still for that read-out and setting: the entry for `O=C(CCN1CCN(CCO)CC1)N1c2ccccc2Sc2ccc(C(F)(F)F)cc21` is “inactive”; for `O=C(O)Cc1ccc2c(c1)C(=O)c1ccccc1CO2` it is “inactive”; for `O=C(O)/C=C\C(=O)O` it is “inactive”.

Tested on in a further assay: not listed separately
Kind of assay: qHTS of pediatric cancer cell lines to identify multiple opportunities for drug repurposing: Primary screen for SK-N-MC cells (AID 1347093). Particulars: SK-N-MC viability, CellTiter-Glo luminescence, 48 h; series mostly up to 46 µM. An outline of the steps: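 Metabolically active cells were quantified by ATP-dependent luminescence (CellTiter-Glo, 15 min at room temperature) following 48 h treatment. Cells had been plated at 500-1,000 per well and settled for 5 h beforehand.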
Turning to `COc1ccnc2c1CCCCC2S(=O)c1nc2ccccc2[nH]1` (stereo not given), the Potency entry is “inactive”.
Still for that read-out and setting: the entry for `CCCCCCCCCCCCOCCO` is “inactive”; for `CC1(C)S[C@@H]2[C@H](NC(=O)[C@H](N)c3ccccc3)C(=O)N2[C@H]1C(=O)O` it is “inactive”; for `O=C(CCN1CCN(CCO)CC1)N1c2ccccc2Sc2ccc(C(F)(F)F)cc21` it is “inactive”.
Same read-out and setting: the entry for `O=C(O)Cc1ccc2c(c1)C(=O)c1ccccc1CO2` is “inactive”.
Same read-out and setting: the entry for `O=C(O)/C=C\C(=O)O` is “inactive”.

Tested on in the next assay: not listed separately
Kind of assay: qHTS of pediatric cancer cell lines to identify multiple opportunities for drug repurposing: Primary screen for BT-37 cells (AID 1347094). Particulars: BT-37 viability, CellTiter-Glo luminescence, 48 h; series mostly up to 57.3 µM. An outline of the steps: (§2)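 Readout: CellTiter-Glo luminescence, 48 h treatment. Controls DMSO (neutral) and bortezomib 2.3 µM final (positive). Potency and efficacy taken from primary-screen concentration-response curves.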
For `COc1ccnc2c1CCCCC2S(=O)c1nc2ccccc2[nH]1` (stereo not given), the Potency result is “inactive”.
Still for that read-out and setting: the entry for `CCCCCCCCCCCCOCCO` is “inactive”; for `CC1(C)S[C@@H]2[C@H](NC(=O)[C@H](N)c3ccccc3)C(=O)N2[C@H]1C(=O)O` it is “inactive”.
Still for that read-out and setting: the entry for `O=C(CCN1CCN(CCO)CC1)N1c2ccccc2Sc2ccc(C(F)(F)F)cc21` is “inactive”; for `O=C(O)Cc1ccc2c(c1)C(=O)c1ccccc1CO2` it is “inactive”.
Same read-out and setting: the entry for `O=C(O)/C=C\C(=O)O` is “inactive”.

Tested on in another assay: not listed separately
The assay can be described thus: qHTS of pediatric cancer cell lines to identify multiple opportunities for drug repurposing: Primary screen for NB-EBc1 cells (AID 1347095). To be noted: NB-EBc1 neuroblastoma viability, CellTiter-Glo luminescence, 48 h; series mostly up to 46 µM. An outline of the steps:
as §2
Take `COc1ccnc2c1CCCCC2S(=O)c1nc2ccccc2[nH]1` (stereo not given): the Potency result is “inactive”.
The same measure, in the same setting: the entry for `CCCCCCCCCCCCOCCO` is “inactive”; for `CC1(C)S[C@@H]2[C@H](NC(=O)[C@H](N)c3ccccc3)C(=O)N2[C@H]1C(=O)O` it is “inactive”.
For `O=C(CCN1CCN(CCO)CC1)N1c2ccccc2Sc2ccc(C(F)(F)F)cc21`, the Potency entry was “inactive”.
On the same count and under the same terms, the entry for `O=C(O)Cc1ccc2c(c1)C(=O)c1ccccc1CO2` is “inactive”; for `O=C(O)/C=C\C(=O)O` it is “inactive”.

Tested on in the next assay: not listed separately
Kind of assay: qHTS of pediatric cancer cell lines to identify multiple opportunities for drug repurposing: Primary screen for U-2 OS cells (AID 1347096). Also: nearly all actives have a fitted effect of over 50% in size. To be noted: U-2 OS viability, CellTiter-Glo luminescence, 48 h; series mostly up to 46 µM. The procedure, abridged:
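Viability after 48 h compound treatment at 37C, 500-1,000 cells/well, read as ATP luminescence with CellTiter-Glo. Primary screens used 11-point (MIPE, 0.78 nM-46 µM) or 8-point (NPC, 0.59 nM-46 µM) final concentrations; follow-up screens used 11-point dilutions.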
As for `COc1ccnc2c1CCCCC2S(=O)c1nc2ccccc2[nH]1` (stereo not given), the Potency entry is “inactive”.
The same measure, in the same setting: the entry for `CCCCCCCCCCCCOCCO` is “inactive”; for `CC1(C)S[C@@H]2[C@H](NC(=O)[C@H](N)c3ccccc3)C(=O)N2[C@H]1C(=O)O` it is “inactive”; for `O=C(CCN1CCN(CCO)CC1)N1c2ccccc2Sc2ccc(C(F)(F)F)cc21` it is “inactive”.
Still for that read-out and setting: the entry for `O=C(O)Cc1ccc2c(c1)C(=O)c1ccccc1CO2` is “inactive”.
On to `O=C(O)/C=C\C(=O)O`, for which the Potency entry is “inactive”.
